# Laboratory results taken from PubChem BioAssay (EPA / NIEHS).
# Inconclusive results are not listed. Active and inactive are the calls of the source. Rule for the calls: active = hit-call score of the fitted dose curve at least 0.9, where 1 is the maximum; inconclusive = response in the unintended direction; inactive = score below 0.9.
# Tests used:
# [1] = molecular target: zebrafish Estrogen Receptor (ESR1), esr1 (gene 259252) (UniProt P57717); assay: ATG_zfER1_XSP1: Attagene TRANS-FACTORIAL Multi-Species (XSP1) HepG2 Assay for zebrafish Estrogen Receptor (ESR1) (AID 2283772)
# In short: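 Transfect HepG2 with GAL4-UAS multi-reporter constructs; treat 24 h (medium carries 3 nM 6-alpha-fluorotestosterone); extract RNA, reverse-transcribe, PCR-amplify, FAM-label, digest with HpaI; resolve by capillary electrophoresis and compare against DMSO baseline.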
# [2] = tested on: zebrafish Estrogen Receptor (ESR2B), gene 317733; assay: ATG_zfER2b_XSP1: Attagene TRANS-FACTORIAL Multi-Species (XSP1) HepG2 Assay for zebrafish Estrogen Receptor (ESR2B) (AID 2283773)
# In short: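 Gain-of-signal endpoint relative to DMSO: reporter transcript levels quantified by RT-PCR and capillary electrophoresis after 24 h compound exposure of HepG2 cells expressing a zebrafish ER2b-Gal4 chimera.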
# [3] = tested on: frog Estrogen Receptor (ESR2), gene 100174814; assay: ATG_frER2_XSP1: Attagene TRANS-FACTORIAL Multi-Species (XSP1) HepG2 Assay for frog Estrogen Receptor (ESR2) (AID 2283774)
# In short: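 Transactivation of an exogenous receptor-Gal4 fusion is tracked in transfected HepG2 cells via induced reporter transcript levels. After 24 h treatment, RT-PCR with capillary electrophoresis quantifies signal gain over DMSO.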
# [4] = ACEA_AR_agonist_AUC_viability: ACEA Biosciences xCELLigence Real-Time Cell Analysis on Androgen Receptor Agonism for Viability (AID 2283775);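 for AC50: viability read 80 hours after compound addition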
# In short: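 Read-out is area under the impedance curve at 80 h post-dose in 22Rv1 cells, with DMSO as baseline and signal loss taken as reduced viability. Compounds ran in duplicate from 100 uM final.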
# [5] = tested on: frog Estrogen Receptor (ESR1), gene 398734; assay: ATG_frER1_XSP1: Attagene TRANS-FACTORIAL Multi-Species (XSP1) HepG2 Assay for frog Estrogen Receptor (ESR1) (AID 2283777)
# In short: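 Human hepatoma HepG2 cells carried transiently transfected multiplexed Gal4-driven reporters and were exposed to test chemicals for 24 hours. Transcripts were quantified by fluorescent RT-PCR with capillary electrophoresis, referenced to DMSO.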
# [6] = tested on: zebrafish Estrogen Receptor (ESR2A), gene 317734; assay: ATG_zfER2a_XSP1: Attagene TRANS-FACTORIAL Multi-Species (XSP1) HepG2 Assay for zebrafish Estrogen Receptor (ESR2A) (AID 2283778)
# In short: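 Cells were transfected, dosed for 24 h, then total RNA was isolated. After oligo(dT) reverse transcription, reporter sequences were amplified, FAM-labelled by primer extension, digested with HpaI and sized by capillary electrophoresis; DMSO served as baseline.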
# [7] = molecular target: chicken Estrogen Receptor (ESR1), ESR1 (gene 396099) (UniProt P06212); assay: ATG_chERa_XSP1: Attagene TRANS-FACTORIAL Multi-Species (XSP1) HepG2 Assay for chicken Estrogen Receptor (ESR1) (AID 2283779)
# In short: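 Human liver HepG2, transient MRTU transfection (NR-Gal4 chimeras, GAL4-UAS reporters); 24 h compound exposure; 3 nM 6-alpha-fluorotestosterone in medium. Total RNA → RT-PCR → 6-FAM primer extension → HpaI → CE. Positive direction vs DMSO baseline.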
# [8] = tested on: turtle Androgen Receptor (AR), gene 101947425; assay: ATG_trAR_XSP1: Attagene TRANS-FACTORIAL Multi-Species (XSP1) HepG2 Assay for turtle Androgen Receptor (AR) (AID 2283786)
# In short: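 HepG2 cells transiently transfected with a turtle AR–GAL4 chimera and GAL4-UAS reporter, co-treated with 3 nM 6-alpha-fluorotestosterone for partial stimulation. Reporter mRNA is quantified at 24 h by RT-PCR and capillary electrophoresis, gain-of-signal versus DMSO.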
# [9] = molecular target: Estrogen receptor beta (Homo sapiens) (UniProt Q92731); assay: ATG_hERb_XSP1: Attagene TRANS-FACTORIAL Multi-Species (XSP1) HepG2 Assay for human Estrogen Receptor (ESR2) (AID 2283788)
# In short: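 Measured endpoint is transcriptional gain of signal from a GAL4-UAS reporter controlled by chimeric ERβ in HepG2 liver cells. Exposure lasts 24 h alongside 3 nM 6-alpha-fluorotestosterone, with DMSO as negative control.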
# [10] = ATG_M_06_XSP1: Attagene TRANS-FACTORIAL Multi-Species (XSP1) HepG2 Assay for M06 Transcription Factor (Internal Marker) (AID 2283790)
# In short: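 Transfected HepG2 multi-reporter system treated 24 h in the presence of 3 nM 6-alpha-fluorotestosterone. The M06 internal marker transcript was quantified by RT-PCR with capillary electrophoresis as a background control, and gain of signal was scored versus DMSO.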
# [11] = ATG_M_61_XSP1: Attagene TRANS-FACTORIAL Multi-Species (XSP1) HepG2 Assay for M61 Transcription Factor (Internal Marker) (AID 2283797)
# In short: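 HepG2 cells transiently transfected with multiplexed GAL4-driven reporter units, dosed 24 h with 3 nM 6-alpha-fluorotestosterone present. Reporter mRNA quantified by RT-PCR, 6-FAM labelling, HpaI digestion and capillary electrophoresis; internal-marker background control, gain of signal versus DMSO.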
# [12] = molecular target: Peroxisome proliferator-activated receptor gamma (Homo sapiens) (UniProt P37231); assay: ATG_hPPARg_XSP1: Attagene TRANS-FACTORIAL Multi-Species (XSP1) HepG2 Assay for human Peroxisome Proliferator-activated Receptor gamma (PPARg) (AID 2283800)
# In short: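 HepG2 cells transiently transfected with GAL4-UAS reporter units carrying chimeric NR-Gal4 proteins; 3 nM 6-alpha-fluorotestosterone present. After 24 h dosing, reporter mRNA quantified by RT-PCR and capillary electrophoresis; gain of signal relative to DMSO.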
# [13] = tested on: zebrafish Peroxisome Proliferator-activated Receptor gamma (PPARg), gene 557037; assay: ATG_zfPPARg_XSP1: Attagene TRANS-FACTORIAL Multi-Species (XSP1) HepG2 Assay for zebrafish Peroxisome Proliferator-activated Receptor gamma (PPARg) (AID 2283801)
# In short: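 HepG2 cells transiently transfected with GAL4-UAS reporter units including a zebrafish PPARg–GAL4 chimera, dosed 24 h with 3 nM 6-alpha-fluorotestosterone present. Reporter mRNA quantified by RT-PCR, FAM labelling, HpaI digestion and capillary electrophoresis; induction versus DMSO.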
# [14] = molecular target: GAL4 Transcription Factor (Internal Marker), GAL4 (gene 855828) (UniProt P04386); assay: ATG_GAL4_XSP1: Attagene TRANS-FACTORIAL Multi-Species (XSP1) HepG2 Assay for GAL4 Transcription Factor (Internal Marker) (AID 2283789)
# In short: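 HepG2 cells transiently transfected with multiplexed GAL4-UAS reporter units were exposed for 24 h with 3 nM 6-alpha-fluorotestosterone present. Reporter mRNA was quantified by RT-PCR, FAM labelling, HpaI digestion and capillary electrophoresis; background-control readout, gain-of-signal versus DMSO.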
# [15] = ATG_M_32_XSP1: Attagene TRANS-FACTORIAL Multi-Species (XSP1) HepG2 Assay for M32 Transcription Factor (Internal Marker) (AID 2283799)
# In short: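 HepG2 cells transiently transfected with multi-species TRANS reporter units, dosed 24 h with 3 nM 6-alpha-fluorotestosterone present. Internal-marker reporter mRNA quantified by RT-PCR and capillary electrophoresis; positive-direction fit versus DMSO.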
# [16] = ACEA_AR_antagonist_AUC_viability: ACEA Biosciences xCELLigence Real-Time Cell Analysis on Androgen Receptor Antagonism for Viability (AID 2283776);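 note: 22Rv1 human prostate cancer cells growing on impedance electrode plates; area under impedance growth curve at 80 h after dosing as viability; hits lower the growth signal relative to DMSO meaning cytotoxicity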
# In short: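 Viability endpoint from label-free cell-index monitoring: 22Rv1 cultures treated with an eight-point 1:4 dilution series starting at 100 uM final, AUC at 80 h fitted against DMSO.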
# [17] = ATG_M_19_XSP1: Attagene TRANS-FACTORIAL Multi-Species (XSP1) HepG2 Assay for M19 Transcription Factor (Internal Marker) (AID 2283798)
# In short: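 HepG2 cells transiently transfected with multiplexed GAL4-UAS reporter units, dosed 24 h with 3 nM 6-alpha-fluorotestosterone present for partial AR stimulation. Reporter mRNA measured by RT-PCR with capillary electrophoresis; gain-of-signal fitted relative to DMSO.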
# Chain of zebrafish Estrogen Receptor (ESR1), esr1 (gene 259252) (P57717 whole entry, looked up, the tested form may be a part): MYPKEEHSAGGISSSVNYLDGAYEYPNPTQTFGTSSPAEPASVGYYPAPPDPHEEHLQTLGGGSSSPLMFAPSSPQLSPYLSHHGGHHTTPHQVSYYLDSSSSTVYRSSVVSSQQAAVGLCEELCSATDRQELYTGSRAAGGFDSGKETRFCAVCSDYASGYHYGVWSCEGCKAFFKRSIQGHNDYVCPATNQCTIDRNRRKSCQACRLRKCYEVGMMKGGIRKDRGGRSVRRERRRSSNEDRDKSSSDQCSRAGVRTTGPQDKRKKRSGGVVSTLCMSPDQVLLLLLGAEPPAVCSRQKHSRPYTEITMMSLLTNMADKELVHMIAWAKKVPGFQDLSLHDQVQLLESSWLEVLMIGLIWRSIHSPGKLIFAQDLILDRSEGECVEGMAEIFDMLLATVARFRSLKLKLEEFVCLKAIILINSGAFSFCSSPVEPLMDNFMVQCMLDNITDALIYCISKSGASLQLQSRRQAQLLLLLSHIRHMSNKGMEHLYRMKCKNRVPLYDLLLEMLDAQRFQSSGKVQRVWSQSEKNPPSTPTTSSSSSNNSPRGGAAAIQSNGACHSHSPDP
# Chain of GAL4 Transcription Factor (Internal Marker), GAL4 (gene 855828) (P04386 whole entry, looked up, the tested form may be a part): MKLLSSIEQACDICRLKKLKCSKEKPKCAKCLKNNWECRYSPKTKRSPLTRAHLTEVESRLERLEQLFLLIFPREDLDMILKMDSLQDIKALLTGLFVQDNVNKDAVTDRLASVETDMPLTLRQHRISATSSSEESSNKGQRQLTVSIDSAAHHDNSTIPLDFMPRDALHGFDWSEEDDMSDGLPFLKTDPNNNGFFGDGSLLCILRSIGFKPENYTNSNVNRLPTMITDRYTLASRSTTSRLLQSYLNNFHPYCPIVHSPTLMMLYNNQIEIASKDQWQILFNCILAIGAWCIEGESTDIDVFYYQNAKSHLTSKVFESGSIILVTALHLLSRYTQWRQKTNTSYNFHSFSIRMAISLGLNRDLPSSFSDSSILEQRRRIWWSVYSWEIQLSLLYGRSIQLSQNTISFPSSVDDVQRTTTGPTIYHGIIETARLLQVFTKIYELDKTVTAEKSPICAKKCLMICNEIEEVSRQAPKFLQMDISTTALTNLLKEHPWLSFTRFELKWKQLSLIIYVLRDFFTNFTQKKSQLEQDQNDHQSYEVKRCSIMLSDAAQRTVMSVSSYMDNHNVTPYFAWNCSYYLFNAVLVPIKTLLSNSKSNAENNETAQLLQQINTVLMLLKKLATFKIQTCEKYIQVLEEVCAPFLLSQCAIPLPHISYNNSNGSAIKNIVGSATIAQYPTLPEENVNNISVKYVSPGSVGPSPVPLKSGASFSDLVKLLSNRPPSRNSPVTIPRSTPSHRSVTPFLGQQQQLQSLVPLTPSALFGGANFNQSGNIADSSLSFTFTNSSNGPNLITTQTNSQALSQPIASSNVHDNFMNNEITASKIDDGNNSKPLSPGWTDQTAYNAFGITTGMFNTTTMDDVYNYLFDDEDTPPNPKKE
# Chain of Peroxisome proliferator-activated receptor gamma (Homo sapiens) (P37231 whole entry, looked up, the tested form may be a part): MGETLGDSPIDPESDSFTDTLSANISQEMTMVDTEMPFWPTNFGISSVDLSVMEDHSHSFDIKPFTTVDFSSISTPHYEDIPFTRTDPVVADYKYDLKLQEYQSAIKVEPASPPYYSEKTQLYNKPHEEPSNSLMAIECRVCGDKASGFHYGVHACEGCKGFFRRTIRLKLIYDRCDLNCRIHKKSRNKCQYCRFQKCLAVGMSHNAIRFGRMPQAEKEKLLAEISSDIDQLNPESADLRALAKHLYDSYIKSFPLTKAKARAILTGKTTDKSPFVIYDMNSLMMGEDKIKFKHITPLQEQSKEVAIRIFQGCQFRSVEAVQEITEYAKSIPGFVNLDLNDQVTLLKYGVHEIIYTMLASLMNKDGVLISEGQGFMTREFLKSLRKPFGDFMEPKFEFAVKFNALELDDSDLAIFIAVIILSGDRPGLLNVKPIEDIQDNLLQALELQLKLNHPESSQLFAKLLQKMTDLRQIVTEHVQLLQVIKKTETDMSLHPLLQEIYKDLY
# Chain of Estrogen receptor beta (Homo sapiens) (Q92731 whole entry, looked up, the tested form may be a part): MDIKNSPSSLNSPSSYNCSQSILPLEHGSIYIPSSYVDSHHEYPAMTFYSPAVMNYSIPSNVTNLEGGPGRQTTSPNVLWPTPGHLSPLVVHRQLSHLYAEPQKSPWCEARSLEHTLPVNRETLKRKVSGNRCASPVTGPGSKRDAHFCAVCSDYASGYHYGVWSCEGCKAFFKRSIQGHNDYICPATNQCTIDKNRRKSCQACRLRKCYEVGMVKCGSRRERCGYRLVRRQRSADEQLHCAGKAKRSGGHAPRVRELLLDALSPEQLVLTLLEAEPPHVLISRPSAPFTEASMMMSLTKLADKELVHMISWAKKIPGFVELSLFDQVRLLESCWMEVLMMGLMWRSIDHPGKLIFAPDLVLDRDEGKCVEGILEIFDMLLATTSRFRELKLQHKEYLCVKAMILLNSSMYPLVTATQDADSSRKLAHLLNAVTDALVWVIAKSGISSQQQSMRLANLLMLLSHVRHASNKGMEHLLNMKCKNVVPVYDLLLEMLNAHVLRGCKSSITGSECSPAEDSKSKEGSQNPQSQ
# Chain of chicken Estrogen Receptor (ESR1), ESR1 (gene 396099) (P06212 whole entry, looked up, the tested form may be a part): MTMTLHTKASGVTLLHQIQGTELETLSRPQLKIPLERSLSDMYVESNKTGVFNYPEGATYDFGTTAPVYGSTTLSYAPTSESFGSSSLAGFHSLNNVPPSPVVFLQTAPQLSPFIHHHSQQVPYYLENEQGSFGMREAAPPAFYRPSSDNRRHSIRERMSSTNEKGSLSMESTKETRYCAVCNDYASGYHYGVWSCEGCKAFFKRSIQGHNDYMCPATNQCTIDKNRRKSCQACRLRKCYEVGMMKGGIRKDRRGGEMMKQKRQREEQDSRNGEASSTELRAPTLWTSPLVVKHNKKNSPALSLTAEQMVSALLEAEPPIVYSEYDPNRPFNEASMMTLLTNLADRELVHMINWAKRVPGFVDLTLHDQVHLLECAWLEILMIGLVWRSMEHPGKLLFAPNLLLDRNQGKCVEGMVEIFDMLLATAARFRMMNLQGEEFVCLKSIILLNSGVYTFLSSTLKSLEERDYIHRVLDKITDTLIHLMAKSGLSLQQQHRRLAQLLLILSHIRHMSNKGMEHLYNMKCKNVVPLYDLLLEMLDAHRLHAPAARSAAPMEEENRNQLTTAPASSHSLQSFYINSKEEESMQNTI
structure (smiles),measurement,setting,value
CC(C)(C)c1ccc(CSc2cnn(C(C)(C)C)c(=O)c2Cl)cc1,outcome,[1],inactive
same,outcome,[2],inactive
same,outcome,[3],inactive
same,AC50,[4],16 µM (active)
same,outcome,[5],inactive
same,outcome,[6],inactive
same,outcome,[7],inactive
same,outcome,[8],inactive
same,outcome,[9],inactive
same,outcome,[10],inactive
same,outcome,[11],inactive
same,AC50,[12],0.387 µM (active)
same,outcome,[13],inactive
CCCN(CCC)c1c([N+](=O)[O-])cc(S(N)(=O)=O)cc1[N+](=O)[O-],outcome,[1],inactive
same,AC50,[2],14.2 µM (active)
same,AC50,[3],11.2 µM (active)
same,AC50,[5],12.7 µM (active)
same,AC50,[6],33.4 µM (active)
same,AC50,[7],16.2 µM (active)
same,outcome,[8],inactive
same,AC50,[9],14.8 µM (active)
same,AC50,[14],49.1 µM (active)
same,outcome,[10],inactive
same,outcome,[11],inactive
same,AC50,[15],54.4 µM (active)
same,AC50,[12],46.9 µM (active)
same,outcome,[13],inactive
OC(c1ccc(Cl)cc1)(c1cncnc1)c1ccccc1Cl (centres undefined),AC50,[1],26.4 µM (active)
same,AC50,[2],8.4 µM (active)
same,AC50,[3],4.32 µM (active)
same,AC50,[4],72 µM (active)
same,AC50,[16],67.8 µM (active)
same,AC50,[6],4.49 µM (active)
same,AC50,[7],2.36 µM (active)
same,AC50,[9],1.98 µM (active)
same,outcome,[12],inactive
same,AC50,[13],34.9 µM (active)
CCOC(=O)C(Cl)Cc1cc(-n2nc(C)n(C(F)F)c2=O)c(F)cc1Cl (centres undefined),outcome,[4],inactive
CCCCOC(=O)c1ccccc1C(=O)OCCCC,AC50,[2],24.6 µM (active)
same,AC50,[4],77.2 µM (active)
same,outcome,[5],inactive
same,AC50,[7],26.7 µM (active)
same,outcome,[14],inactive
same,outcome,[17],inactive
same,outcome,[15],inactive
same,AC50,[12],27.5 µM (active)
same,outcome,[13],inactive
C=CC1(C)OC(=O)N(c2cc(Cl)cc(Cl)c2)C1=O (centres undefined),AC50,[2],168 µM (active)
same,outcome,[3],inactive
same,AC50,[4],38.5 µM (active)
same,outcome,[5],inactive
same,outcome,[6],inactive
same,AC50,[7],59.9 µM (active)
same,outcome,[9],inactive
same,outcome,[14],inactive
same,outcome,[10],inactive
same,outcome,[11],inactive
same,outcome,[17],inactive
same,outcome,[13],inactive
